Results published in PubChem BioAssay (EPA / NIEHS).
The source made the active and inactive calls. Rule for the calls: active = hit-call score of the fitted dose curve at least 0.9, where 1 is the maximum; inactive = score below 0.9.

Legend:
Conditions in all cases: mRNA level, 48 h; actives raise or lower the signal
[1] = read-out: Glutathione S-Transferase (GSTA2), GSTA2 (gene 2939); assay: LTEA_HepaRG_GSTA2: Life Technologies and Expression Analysis (LTEA) Assay for Glutathione S-Transferase (GSTA2) using HepaRG (AID 2283497)
In short: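 Human HepaRG cells, plated 48 h, then exposed in serum-free induction medium for 48 h to eight half-log concentrations up to 100 uM in 0.5% DMSO, duplicate. GSTA2 mRNA by qRT-PCR, normalized to ACTB/GAPDH/POLR2A; bidirectional fit versus DMSO.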

[2] = read-out: Glutamate-cysteine ligase catalytic (GCLC), GCLC (gene 2729); assay: LTEA_HepaRG_GCLC: Life Technologies and Expression Analysis (LTEA) Assay for Glutamate-cysteine ligase catalytic (GCLC) using HepaRG (AID 2283498)
In short: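 Differentiated human HepaRG cells, plated 48 h then switched to serum-free induction medium, were exposed in duplicate for 48 h to 8 half-log concentrations topping at 100 uM in 0.5% DMSO. GCLC mRNA was quantified by qRT-PCR against ACTB, GAPDH and POLR2A.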

[3] = read-out: growth arrest and DNA damage 45 (GADD45G), GADD45G (gene 10912); assay: LTEA_HepaRG_GADD45G: Life Technologies and Expression Analysis (LTEA) Assay for growth arrest and DNA damage 45 (GADD45G) using HepaRG (AID 2283499)
In short: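 Concentration-response in HepaRG: 48 h dosing, 0.5% DMSO, highest level 100 uM. GADD45G expression by qRT-PCR, normalised to endogenous controls; bidirectional fit to DMSO.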

[4] = read-out: Glutamate-cysteine ligase regulatory (GCLM), GCLM (gene 2730); assay: LTEA_HepaRG_GCLM: Life Technologies and Expression Analysis (LTEA) Assay for Glutamate-cysteine ligase regulatory (GCLM) using HepaRG (AID 2283500)
In short: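 Human liver HepaRG cultures receive test chemicals for 48 hours at up to 100 uM in 0.5% DMSO. GCLM expression is measured by qRT-PCR and analysed for increases or decreases against vehicle.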

[5] = read-out: Glutathione S-transferase M3 (GSTM3), GSTM3 (gene 2947); assay: LTEA_HepaRG_GSTM3: Life Technologies and Expression Analysis (LTEA) Assay for Glutathione S-transferase M3 (GSTM3) using HepaRG (AID 2283501)
In short: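 Expression of GSTM3 is determined by qRT-PCR in human liver HepaRG cells treated 48 h with an 8-point half-log range from 100 uM in 0.5% DMSO.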

[6] = read-out: Heat shock 70 kDa protein 1 (HSPA1A), gene 3303; assay: LTEA_HepaRG_HSPA1A: Life Technologies and Expression Analysis (LTEA) Assay for Heat shock 70 kDa protein 1 (HSPA1A) using HepaRG (AID 2283502)
In short: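 HSPA1A induction in human HepaRG liver cells is measured after 48 h of chemical treatment (100 uM maximum, 0.5% DMSO vehicle). Expression comes from qRT-PCR normalized to endogenous controls.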

[7] = read-out: Hypoxia-inducible factor 1-alpha (Homo sapiens) (UniProt Q16665); assay: LTEA_HepaRG_HIF1A: Life Technologies and Expression Analysis (LTEA) Assay for Hypoxia-inducible factor 1 (HIF1A) Trancription factor using HepaRG (AID 2283503)
In short: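 HepaRG, 48 h exposure, 8-pt half-log series from 100 uM, 0.5% DMSO vehicle, duplicates. Readout: HIF1A transcript by qRT-PCR (Fluidigm array), housekeeping-normalised. Bidirectional curve fit vs DMSO baseline.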

[8] = read-out: 3-Hydroxy-3-Methylglutaryl-CoA Synthase 2 (HMGCS2), HMGCS2 (gene 3158); assay: LTEA_HepaRG_HMGCS2: Life Technologies and Expression Analysis (LTEA) Assay for 3-Hydroxy-3-Methylglutaryl-CoA Synthase 2 (HMGCS2) using HepaRG (AID 2283504)
In short: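 This steatosis marker was read as HMGCS2 mRNA change in HepaRG cells treated 48 h with up to 100 uM chemical. Normalisation used housekeeping genes; activity in either direction was fitted relative to 0.5% DMSO vehicle.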

[9] = read-out: Insulin Like Growth Factor 1 (IGF1), IGF1 (gene 3479); assay: LTEA_HepaRG_IGF1: Life Technologies and Expression Analysis (LTEA) Assay for Insulin Like Growth Factor 1 (IGF1) using HepaRG (AID 2283506)
In short: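 Using human HepaRG liver cells, IGF1 transcript induction or suppression is measured 48 h after dosing across eight concentrations capped at 100 uM. Values derive from bidirectional concentration-response fitting with DMSO as baseline.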

[10] = read-out: Intercellular Adhesion Molecule 1 (ICAM1), ICAM1 (gene 3383); assay: LTEA_HepaRG_ICAM1: Life Technologies and Expression Analysis (LTEA) Assay for Intercellular Adhesion Molecule 1 (ICAM1) using HepaRG (AID 2283507)
In short: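 Using the human liver line HepaRG, compounds are tested in duplicate over 48 h at concentrations up to 100 uM. Expression is determined by TaqMan qRT-PCR, normalized to endogenous controls, and analysed relative to 0.5% DMSO vehicle.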

[11] = read-out: Insulin-like growth factor-binding protein 1 (IGFBP1), IGFBP1 (gene 3484); assay: LTEA_HepaRG_IGFBP1: Life Technologies and Expression Analysis (LTEA) Assay for Insulin-like growth factor-binding protein 1 (IGFBP1) using HepaRG (AID 2283508)
In short: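 HepaRG, 48 h, 8 conc. (max 100 uM, half-log), duplicates, 0.5% DMSO. Readout: TaqMan qRT-PCR, ACTB/GAPDH/POLR2A normalisation. Fit: bidirectional vs DMSO.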

[12] = read-out: Interleukin 6 (IL6), IL6 (gene 3569); assay: LTEA_HepaRG_IL6: Life Technologies and Expression Analysis (LTEA) Assay for Interleukin 6 (IL6) using HepaRG (AID 2283509)
In short: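 Differentiated human HepaRG cells, plated 48 h then switched to serum-free induction medium, were exposed in duplicate for 48 h to eight half-log concentrations up to 100 uM in 0.5% DMSO. IL6 mRNA measured by qRT-PCR, normalized to ACTB/GAPDH/POLR2A.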

[13] = read-out: Interleukin 6 Receptor (IL6R), IL6R (gene 3570); assay: LTEA_HepaRG_IL6R: Life Technologies and Expression Analysis (LTEA) Assay for Interleukin 6 Receptor (IL6R) using HepaRG (AID 2283510);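 for AC50: TaqMan qRT-PCR signal normalized to ACTB GAPDH and POLR2A housekeeping genes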
In short: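 Concentration-response in human liver HepaRG cells: eight concentrations from 100 uM downward by half-logs, 48 h exposure, 0.5% DMSO vehicle. IL6R mRNA change measured by qRT-PCR and fitted in both directions relative to vehicle.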

[14] = read-out: Potassium channel subfamily K member 1 (KCNK1), KCNK1 (gene 3775); assay: LTEA_HepaRG_KCNK1: Life Technologies and Expression Analysis (LTEA) Assay for Potassium channel subfamily K member 1 (KCNK1) using HepaRG (AID 2283511)
In short: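 Differentiated human HepaRG cells in serum-free induction medium were exposed in duplicate for 48 h to 8 half-log concentrations up to 100 uM in 0.5% DMSO. KCNK1 mRNA was measured by TaqMan qRT-PCR, normalized to ACTB, GAPDH and POLR2A, and fitted bidirectionally versus DMSO.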

[15] = read-out: Keratin 19 (KRT19), KRT19 (gene 3880); assay: LTEA_HepaRG_KRT19: Life Technologies and Expression Analysis (LTEA) Assay for Keratin 19 (KRT19) using HepaRG (AID 2283512)
In short: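 Readout is qRT-PCR of KRT19 mRNA, normalized to ACTB, GAPDH and POLR2A, from HepaRG cells treated 48 h with eight-point half-log dilutions topping at 100 uM. Activity in either direction is scored relative to 0.5% DMSO vehicle.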

[16] = read-out: JUN Transcription Factor, JUN (gene 3725); assay: LTEA_HepaRG_JUN: Life Technologies and Expression Analysis (LTEA) Assay for JUN Transcription Factor using HepaRG (AID 2283513)
In short: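 Human HepaRG liver cells receive test chemicals in 0.5% DMSO for 48 h across an eight-point range topping at 100 uM. Expression changes in JUN are scored in both directions against the DMSO vehicle.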

[17] = read-out: Lipase C (LIPC), LIPC (gene 3990); assay: LTEA_HepaRG_LIPC: Life Technologies and Expression Analysis (LTEA) Assay for Lipase C (LIPC) using HepaRG (AID 2283514)
In short: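 Differentiated human HepaRG cells in serum-free induction medium were exposed in duplicate for 48 h to eight concentrations (top 100 uM, half-log steps, 0.5% DMSO). LIPC mRNA was quantified by TaqMan qRT-PCR, normalized to ACTB, GAPDH and POLR2A, with bidirectional fitting versus DMSO.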

[18] = read-out: Lipoprotein lipase (LPL), LPL (gene 4023); assay: LTEA_HepaRG_LPL: Life Technologies and Expression Analysis (LTEA) Assay for Lipoprotein lipase (LPL) using HepaRG (AID 2283515)
In short: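 Differentiated human HepaRG cells in serum-free induction medium were exposed in duplicate for 48 h to eight half-log concentrations (top 100 uM) in 0.5% DMSO. LPL mRNA was quantified by TaqMan qRT-PCR, normalized to ACTB, GAPDH and POLR2A.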

HGF (gene 3082) = assay: LTEA_HepaRG_HGF: Life Technologies and Expression Analysis (LTEA) Assay for Hepatocyte Growth Facto (HGF) using HepaRG (AID 2283505)
In short: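 Using HepaRG monolayers kept in 0.5% DMSO, chemicals were tested in duplicate over eight half-log concentrations from 100 uM for 48 h. Endpoint: HGF mRNA change relative to DMSO, normalized to ACTB/GAPDH/POLR2A.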

Measured: AC50

Chain of Hypoxia-inducible factor 1-alpha (Homo sapiens) (Q16665 whole entry, looked up): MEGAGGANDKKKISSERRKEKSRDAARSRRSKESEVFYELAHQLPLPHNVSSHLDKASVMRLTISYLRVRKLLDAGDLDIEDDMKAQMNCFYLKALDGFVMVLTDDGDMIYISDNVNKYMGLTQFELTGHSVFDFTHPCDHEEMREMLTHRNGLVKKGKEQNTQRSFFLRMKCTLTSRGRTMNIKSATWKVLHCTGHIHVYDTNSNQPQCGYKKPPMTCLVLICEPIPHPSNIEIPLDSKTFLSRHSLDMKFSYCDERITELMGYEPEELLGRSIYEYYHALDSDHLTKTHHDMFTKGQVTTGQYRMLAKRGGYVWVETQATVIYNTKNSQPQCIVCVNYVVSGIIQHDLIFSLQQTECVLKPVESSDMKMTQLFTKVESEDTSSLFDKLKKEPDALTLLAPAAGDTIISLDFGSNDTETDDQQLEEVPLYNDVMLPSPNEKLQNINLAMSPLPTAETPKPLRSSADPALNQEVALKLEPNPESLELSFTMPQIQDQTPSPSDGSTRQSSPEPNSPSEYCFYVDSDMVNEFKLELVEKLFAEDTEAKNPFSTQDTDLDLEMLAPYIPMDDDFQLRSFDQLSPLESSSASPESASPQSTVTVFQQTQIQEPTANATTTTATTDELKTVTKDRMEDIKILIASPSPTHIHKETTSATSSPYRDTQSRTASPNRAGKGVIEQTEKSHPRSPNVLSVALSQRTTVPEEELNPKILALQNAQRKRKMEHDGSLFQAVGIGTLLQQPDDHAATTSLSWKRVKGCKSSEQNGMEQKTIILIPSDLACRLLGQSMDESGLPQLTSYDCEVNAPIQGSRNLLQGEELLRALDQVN

Oc1ccc2ccccc2c1N=Nc1ccccc1
inactive: [5] | [6] | [7] | [10] | [12] | [14] | [16]
active: [1] 3380 nM | [2] 5520 nM | [3] 12600 nM | [4] 24600 nM | [8] 14800 nM | [9] 50000 nM | [11] 5480 nM | [13] 15700 nM | [15] 3660 nM | [17] 11800 nM | [18] 1700 nM

O=C(OCCCCCOC(=O)c1ccccc1)c1ccccc1
inactive: [1] | [3] | [6] | [7] | [8] | [15]
active: [2] 543 nM | [4] 1570 nM | [5] 1620 nM | HGF (gene 3082) 2120 nM | [9] 1970 nM | [10] 3240 nM | [11] 1990 nM | [12] 1020 nM | [13] 1910 nM | [14] 2570 nM | [16] 1290 nM | [17] 2100 nM | [18] 973 nM

Cc1ccc(C)c(O)c1C
inactive: all assays above

C=CCOC(=O)c1ccccc1C(=O)OCC=C
inactive: all assays above
